Results: PubChem BioAssay (NCATS)
Results filed as inconclusive are left out. Active and inactive are the calls of the source. Calls follow the shape of the dose curve; as a rule, active = well fitted curve in the direction sought with a large enough effect; inconclusive = small, poorly fitted or top-dose-only effect, or another doubt; inactive = no such curve, though single readings can be large; an effect the other way counts as inactive or inconclusive.

Experiments:
[1] = Cell Viability - H-4-II-E (AID 543);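 also: cells exposed to compound for 40 hours; % is scaled to controls: 0 for no effect and ±100 for the full control effect; nearly all actives have a fitted effect of over 35% in size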
How it was run: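 Rat hepatoma H-4-II-E cells, 1500 per well, treated 40 h at 37 °C in complete medium. Cellular ATP read by CellTiter-Glo luminescence; AC50 from Hill fits of concentration-response.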

[2] = Cell Viability - Renal Proximal Tubule (AID 545);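 also: cells exposed to compound for 40 hours; nearly all actives have a fitted effect of over 40% in size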
How it was run: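 Luminescent ATP signal (CellTiter-Glo) served as the viability read-out after 40 hr compound exposure of freshly isolated rat proximal tubule cells at 37 °C. Concentration-dependent ATP loss was fitted with the Hill equation to give AC50.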

[3] = Cell Viability - Mesenchymal (AID 546);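 also: cells exposed to compound for 40 hours before reading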
How it was run: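 Normal human renal glomerulus-derived kidney mesenchymal cells, 1000 per well in complete medium, were treated with compounds for 40 hr at 37 °C. Viability was read as intracellular ATP by CellTiter-Glo luminescence; AC50 values came from Hill-equation fits of qHTS concentration-response data.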

[4] = Cellular Toxicity (caspase-3) HepG2 (AID 654);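 also: cells exposed to compound for 16 hours before reading; 0% = DMSO alone and 100% = caspase signal from 100 µM tamoxifen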
How it was run: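 HepG2 cells (1500/well) were treated 16 h at 37 °C in complete medium, then caspase 3/7 activity was read by Caspase-Glo luminescence. Data were normalized to DMSO and 100 uM tamoxifen; AC50 came from Hill-equation fits of qHTS concentration-response.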

[5] = Cellular Toxicity (caspase-3) Jurkat (AID 655); settings: Jurkat caspase-3 activation, luminescence; caspase-3 activation: at 92.2 µM (top of the series), DMSO = 0%, tamoxifen = 100%;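 also: cells exposed to compound for 16 h at 37 °C before reading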
How it was run: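 5000 Jurkat cells/well; compound 16 hr, 37 °C; Caspase-Glo 3/7 added, 20 min RT; luminescence read. Norm: DMSO = 0%, tamoxifen 100 uM = 100%. AC50, Hill model.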

[6] = Cellular Toxicity (caspase-3) SHSY5Y (AID 657)
How it was run: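 qHTS, SH-SY5Y, 1500 cells/well, 5 h pre-incubation 37 °C; compound 16 h 37 °C; Caspase-Glo 3/7 1 h RT; luminescence. Norm.: DMSO = 0, 10 uM staurosporine = 100%. Hill fit → AC50.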

[7] = Cellular Toxicity (caspase-3) BJ (AID 658);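 also: 0% = DMSO basal and 100% = 10 µM staurosporine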
How it was run: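 Luminescent aminoluciferin-substrate cleavage reports caspase 3/7 activity in normal human BJ fibroblasts after 16 hr compound exposure at 37 °C. Normalized to DMSO (basal) and 10 uM staurosporine (100%); AC50 from Hill fit of concentration-response.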

[8] = Cellular Toxicity (caspase-3) Mesangial (AID 660); settings: mesangial cells, normalized: DMSO 0%, 100 µM tamoxifen 100%; at 91.7 µM (top of the series);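 also: cells exposed to compound for 16 h before the caspase read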
How it was run: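 Human renal glomerular mesangial cells, 1000/well, 5 h at 37 C before 16 h compound treatment. Caspase-Glo 3/7 luminescence after 20 min; normalized to DMSO and 100 uM tamoxifen, AC50 from Hill fit.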

[9] = Cellular Toxicity (caspase-3) SK-N-SH (AID 661);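 also: 0% = DMSO basal and 100% = 10 µM staurosporine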
How it was run: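 Human SK-N-SH neuroblastoma cells, 1500/well, were exposed to compounds for 16 hours at 37 °C. Caspase-Glo 3/7 luminescence was normalized to DMSO (basal) and 10 uM staurosporine (100%), and AC50 came from a Hill fit.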

[10] = Cellular Toxicity (caspase-3) H-4-II-E (AID 663); settings: H-4-II-E rat hepatoma, scaled: DMSO 0%, 100 µM tamoxifen 100%; at 92.2 µM (top of the series);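 also: cells exposed to compound for 16 hr before readout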
How it was run: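 Luminescence from caspase-cleaved aminoluciferin substrate, read 20 min after reagent addition, reports caspase 3/7 activation in rat H-4-II-E cells after 16 hr compound exposure. Normalized to DMSO (basal) and 100 uM tamoxifen (100%); AC50 from Hill fits.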

[11] = Cellular Toxicity (caspase-3) Hek293 (AID 664); settings: HEK293 caspase-3 activation, DMSO = 0%, 100 µM tamoxifen = 100%; at 92.2 µM (top of the series);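 also: cells exposed to compound for 16 h at 37 °C before readout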
How it was run: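 HEK293 cells in complete medium treated 16 h at 37 °C, then Caspase-Glo 3/7 luminescence read after 20 min at room temperature. Normalized to DMSO and 100 uM tamoxifen; AC50 from Hill fit of concentration-response.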

[12] = Cellular Toxicity (caspase-3) N2a (AID 665);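 also: compound exposure lasted 16 h at 37 °C before readout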
How it was run: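 Mouse N2a neuroblastoma cells, 1500 per well, treated 16 h at 37 °C in complete medium; caspase-3/7 activity by Caspase-Glo luminescence after 1 h. Normalized to DMSO and 10 uM staurosporine; AC50 from Hill fits.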

[13] = Cellular Toxicity (caspase-3) NIH 3T3 (AID 666);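 also: 0% = DMSO basal and 100% = 100 µM tamoxifen stimulation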
How it was run: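 Mouse NIH 3T3 fibroblasts (1000/well) treated 16 h at 37 C; caspase-3/7 activity measured by Caspase-Glo 3/7 luminescence after 20 min. Normalized to DMSO and 100 uM tamoxifen; AC50 from Hill fits.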

[14] = Cellular Toxicity (caspase-3) Renal Proximal Tubule (AID 667); settings: Potency: caspase-3 activation;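 also: cells exposed to compound for 16 hours at 37 °C before detection; 0% = DMSO basal and 100% = 10 µM staurosporine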
How it was run: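 AC50 derived by standard Hill fit of concentration-response data, normalized between DMSO basal and 10 uM staurosporine as 100% stimulation. Cells: primary rat kidney proximal tubule, 16 h treatment at 37 °C.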

[15] = Cell Viability - LYMP2-001 (AID 921);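 also: cells exposed to compound for 24 h at 37 °C; 0% = DMSO only and full inhibition = tetraoctylammonium bromide control wells; nearly all actives have a fitted effect of over 70% in size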
How it was run: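 Steps: seed 2500 lymphoblastoid cells/well; 5 hr, 37 C; add compound; 24 hr, 37 C; CellTiter-Glo reagent, 30 min room temperature; read luminescence. Concentration-response modeled by Hill equation for AC50.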

[16] = Cellular Toxicity (caspase-3) MRC-5 (AID 659);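 also: 0% = DMSO basal and 100% = 10 µM staurosporine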
How it was run: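 Luminescence from caspase-cleaved aminoluciferin substrate (Caspase-Glo 3/7, 1 hr RT) reports caspase 3/7 activity in MRC-5 lung fibroblasts after 16 hr compound exposure. Normalized to DMSO basal and 10 uM staurosporine as 100%; AC50 from Hill fits.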

[17] = target: Cytochrome P450 3A4 (Homo sapiens) (UniProt P08684); assay: qHTS Assay for Inhibitors and Substrates of Cytochrome P450 3A4 (AID 884); also: % is scaled to controls: 0 for no effect and ±100 for the full control effect; nearly all actives have a fitted effect of over 50% in size
How it was run: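 20 nM human CYP3A4 with 25 uM Luciferin-PPXE (at KM) in 200 mM KPO4, preincubated 10 min with compound; NADPH regeneration started a 60 min RT reaction. Luciferin detected by luminescence, normalized to 57 uM ketoconazole as full inhibition.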

[18] = Cellular Toxicity (caspase-3) HUV-EC-C (AID 656)
How it was run: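 qHTS; HUV-EC-C, 1000 cells/well; 5 hr settle, 16 hr cmpd, 37°C; Caspase-Glo 3/7, 20 min RT; luminescence. Norm: DMSO = 0%, tamoxifen 100 uM = 100%. Hill-fit AC50.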

[19] = target: Cytochrome P450 3A4 (Homo sapiens) (UniProt P08684); assay: qHTS Assay for Activators of Cytochrome P450 3A4 (AID 885); also: nearly all actives have a fitted effect of over 65% in size
How it was run: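 Signal was normalized against complete inhibition by 57 uM ketoconazole. The reaction used 20nM CYP3A4 with 25uM Luciferin-PPXE, 10-min compound preincubation and a 60-min NADPH-supported step at RT.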

[20] = Cell Viability - SH-SY5Y (AID 544); settings: SH-SY5Y neuroblastoma cell viability; viability change, negative = cytotoxic: at 92.2 µM (top of the series);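 also: cells exposed to compound for 40 hours; nearly all actives have a fitted effect of over 55% in size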
How it was run: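 SH-SY5Y human neuroblastoma cells (1500/well) incubated 5 h, then compound-treated 40 h at 37 °C in complete medium. Viability read as intracellular ATP by CellTiter-Glo luminescence after 20 min; AC50 from Hill-equation fits of qHTS concentration-response.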

Sequence of Cytochrome P450 3A4 (Homo sapiens) (P08684 whole entry, looked up): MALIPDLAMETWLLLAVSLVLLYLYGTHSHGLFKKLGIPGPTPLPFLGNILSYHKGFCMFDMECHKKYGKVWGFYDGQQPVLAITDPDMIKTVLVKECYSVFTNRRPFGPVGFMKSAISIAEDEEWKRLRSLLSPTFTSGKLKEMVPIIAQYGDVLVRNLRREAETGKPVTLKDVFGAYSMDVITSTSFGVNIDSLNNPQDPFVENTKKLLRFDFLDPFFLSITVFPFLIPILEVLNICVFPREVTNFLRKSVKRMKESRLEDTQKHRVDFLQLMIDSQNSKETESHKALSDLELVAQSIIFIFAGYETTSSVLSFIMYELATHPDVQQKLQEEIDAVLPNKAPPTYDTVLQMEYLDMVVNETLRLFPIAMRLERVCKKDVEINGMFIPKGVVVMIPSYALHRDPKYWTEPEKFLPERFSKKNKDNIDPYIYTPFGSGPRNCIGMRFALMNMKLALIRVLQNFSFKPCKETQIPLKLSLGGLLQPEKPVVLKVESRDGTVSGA

C=CCn1c(=O)n(CC=C)c(=O)n(CC=C)c1=O
inactive: Potency [1] | Potency [2] | Potency [3] | Potency [4] | caspase-3 activation [5] -0.997% | outcome [6] | outcome [7] | caspase-3 activation [8] -1.07% | outcome [9] | caspase-3 activation [10] 0.22% | caspase-3 activation [11] -1.6% | outcome [12] | outcome [13] | Potency [14] | Potency [15]

NCCCCCCN
inactive: Potency [1] | Potency [2] | Potency [4] | caspase-3 activation [5] -1.28% | outcome [6] | outcome [7] | outcome [16] | outcome [9] | caspase-3 activation [10] 1.31% | caspase-3 activation [11] -1.45% | outcome [12] | outcome [13] | Potency [14] | Potency [17] | Potency [15]

CC#N
inactive: Potency [1] | Potency [2] | Potency [3] | Potency [4] | caspase-3 activation [5] 1.05% | outcome [18] | outcome [6] | outcome [7] | outcome [16] | outcome [9] | caspase-3 activation [10] 0.385% | caspase-3 activation [11] 1.27% | outcome [12] | outcome [13] | Potency [14] | Potency [17] | Potency [15]

O=[N+]([O-])c1ccc(NCCO)c(OCCO)c1
inactive: Potency [1] | Potency [2] | Potency [3] | Potency [4] | caspase-3 activation [5] 3.12% | outcome [6] | outcome [7] | outcome [16] | caspase-3 activation [8] 0.383% | outcome [9] | caspase-3 activation [10] 0.77% | caspase-3 activation [11] 0.203% | outcome [12] | outcome [13] | Potency [14] | Potency [15]

COc1ccc(OC)cc1
inactive: Potency [1] | Potency [2] | Potency [3] | Potency [4] | caspase-3 activation [5] 0.323% | outcome [18] | outcome [6] | outcome [7] | outcome [16] | caspase-3 activation [8] 0.503% | outcome [9] | caspase-3 activation [10] -0.441% | caspase-3 activation [11] 0.282% | outcome [12] | outcome [13] | Potency [14] | Potency [17] | Potency [15]

C1CCOC1
inactive: Potency [1] | Potency [2] | Potency [3] | Potency [4] | outcome [18] | outcome [6] | outcome [7] | outcome [16] | caspase-3 activation [8] -0.124% | outcome [9] | caspase-3 activation [10] 0.164% | caspase-3 activation [11] -1.25% | outcome [12] | outcome [13] | Potency [14] | Potency [17] | Potency [15]

CC/C(C)=N/O
inactive: Potency [1] | Potency [2] | Potency [3] | Potency [4] | outcome [18] | outcome [6] | outcome [7] | outcome [16] | caspase-3 activation [8] 0.891% | outcome [9] | caspase-3 activation [10] -0.877% | caspase-3 activation [11] 1.42% | outcome [12] | outcome [13] | Potency [14] | Potency [17] | Potency [15]

C[C@@H]1CC2(OC3C[C@@]4(C)C5=CC[C@H]6C(C)(C)C(O[C@@H]7OC[C@@H](O)[C@H](O)[C@H]7O)CC[C@@]67C[C@@]57CC[C@]4(C)C31)OC(O)C1(C)OC21 (stereo partly drawn)
inactive: Potency [1] | Potency [2] | Potency [3] | Potency [4] | caspase-3 activation [5] 2.56% | outcome [18] | outcome [6] | outcome [7] | caspase-3 activation [8] -0.636% | outcome [9] | caspase-3 activation [10] 1.92% | caspase-3 activation [11] 2.55% | outcome [12] | outcome [13] | Potency [14] | outcome [19] | Potency [15]

CCCCC(C=O)CC (stereo not drawn)
inactive: Potency [1] | Potency [2] | Potency [4] | caspase-3 activation [5] -0.967% | outcome [18] | outcome [6] | outcome [7] | outcome [16] | caspase-3 activation [8] 0.71% | outcome [9] | caspase-3 activation [10] 3.13% | caspase-3 activation [11] 1.03% | outcome [12] | outcome [13] | Potency [14] | Potency [15]

CCOc1ccc(NC(C)=O)cc1N
inactive: Potency [20] | Potency [2] | Potency [3] | Potency [4] | caspase-3 activation [5] 0.0364% | outcome [18] | outcome [6] | outcome [7] | outcome [16] | caspase-3 activation [8] 0.11% | outcome [9] | caspase-3 activation [10] 0.579% | caspase-3 activation [11] -1.58% | outcome [12] | outcome [13] | Potency [14] | Potency [17] | Potency [15]

Cc1ccccc1Br
inactive: Potency [1] | Potency [2] | Potency [3] | Potency [4] | caspase-3 activation [5] -0.129% | outcome [18] | outcome [6] | outcome [7] | outcome [16] | outcome [9] | caspase-3 activation [10] 0.309% | caspase-3 activation [11] -0.786% | outcome [12] | outcome [13] | Potency [14] | Potency [15]

C=C(C)C(=O)OCC(C)C
inactive: Potency [1] | Potency [2] | Potency [3] | Potency [4] | caspase-3 activation [5] 0.091% | outcome [18] | outcome [6] | outcome [16] | caspase-3 activation [8] 1.08% | outcome [9] | caspase-3 activation [10] 0.664% | caspase-3 activation [11] -0.498% | outcome [12] | outcome [13] | Potency [14] | Potency [17] | Potency [15]

O=C(O)c1ccccc1C(=O)O
inactive: Potency [1] | Potency [2] | Potency [3] | Potency [4] | caspase-3 activation [5] 2.22% | outcome [18] | outcome [6] | outcome [7] | outcome [16] | caspase-3 activation [10] -0.105% | caspase-3 activation [11] 3.14% | outcome [12] | outcome [13] | Potency [14] | Potency [17] | Potency [15]

Nc1ccccc1[N+](=O)[O-]
inactive: Potency [1] | Potency [2] | Potency [3] | Potency [4] | outcome [18] | outcome [6] | outcome [7] | outcome [16] | caspase-3 activation [8] -0.609% | outcome [9] | caspase-3 activation [10] 1.23% | caspase-3 activation [11] -2.96% | outcome [12] | outcome [13] | Potency [14] | Potency [17] | Potency [15]

Cc1cscn1
inactive: Potency [1] | Potency [2] | Potency [4] | caspase-3 activation [5] 2.2% | outcome [18] | outcome [6] | outcome [7] | outcome [16] | caspase-3 activation [8] 0.991% | caspase-3 activation [10] 0.996% | caspase-3 activation [11] 1.04% | outcome [12] | outcome [13] | Potency [14] | Potency [17] | Potency [15]
